Screens deposited in PubChem BioAssay by The Scripps Research Institute Molecular Screening Center.
A selection: hits, their analogues and other compounds. The true share with any hit is near 4.1%.
ssDAF12 agonist – S. stercoralis DAF-12 activation, primary screen; HEK293 ssDAF-12/GRIP1 lit1-tk-luc reporter, luminescence; % of 3 µM dafachronic acid response; activation, % at 6.8 µM; 370,000 compounds, 1% hits; AID 652126;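 active means activation above the mean over all tested compounds plus 3 SD, cut at about 0.9% in these data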;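 further: 0% = DMSO-only wells and 100% = 3 µM delta7-dafachronic acid wells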
hcDAF12 agonist – activators of H. contortus DAF-12 nuclear receptor. HEK293 hcDAF-12 lit1-tk-luc reporter, luminescence; 0% DMSO, 100% Δ7-dafachronic acid. activation, % at 6.8 µM. 370,000 compounds, 1.4% hits;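 active means activation above the mean of all tested compounds plus 3 SD, cut at about 5.5% in these data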;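 further: 100% = response to 3 µM Δ7-dafachronic acid high control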
DAX1 inh-1 – NR0B1 (DAX1) inhibition. P51843. HEK293 Gal4-DAX1 luciferase reporter, luminescence. inhibition, % at 6.75 µM. 340,000 compounds, 0.99% hits;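 active means inhibition above the mean over all tested compounds plus 3 SD, cut at about 4.2% in these data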;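 further: 0% = DAX1-transfected cells with DMSO and 100% = empty-vector control cells with DMSO; inhibition shows as a rise in luminescence from relieved DAX1 repression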
Target sequence (P51843 207-470 limits assumed): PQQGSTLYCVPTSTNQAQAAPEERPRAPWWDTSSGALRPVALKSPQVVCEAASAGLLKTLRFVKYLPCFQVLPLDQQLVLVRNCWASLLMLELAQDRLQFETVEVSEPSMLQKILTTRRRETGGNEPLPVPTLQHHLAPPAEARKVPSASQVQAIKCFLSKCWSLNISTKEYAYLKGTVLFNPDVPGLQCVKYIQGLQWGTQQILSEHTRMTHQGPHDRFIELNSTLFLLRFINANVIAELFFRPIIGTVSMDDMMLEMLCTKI
DAX1 inh-2 – blocks DAX1 repression of SF-1 activated StAR promoter. HEK293T StAR-luciferase reporter, SF-1/DAX-1 repression relief. inhibition, % at 6.8 µM. 370,000 compounds, 1.1% hits. AID 652010;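 active means inhibition above the mean over all tested compounds plus 3 SD, cut at about 3.6% in these data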;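 further: 0% = DAX-1 cells with DMSO and 100% = cells lacking DAX-1 with DMSO; higher inhibition means more luminescence from relief of DAX-1 repression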
hgDAF12 agonist – agonists of H. glycines DAF-12 nuclear receptor | 370,000 compounds, 1.8% hits | activation, % at 6.8 µM | HEK293 GAL4-hgDAF12 UAS-luciferase reporter, agonist luminescence; normalized to butyrate control | AID 687014;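 active means activation above a cutoff set at the mean of all screened compounds plus 3 SD, cut at about 10% in these data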;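 further: 0% = DMSO wells and 100% = sodium butyrate wells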
DAX1 inh confirm – NR0B1 (human) inhibition, confirmation. inhibition, % at 6.8 µM. AID 652134. HEK293T StAR-promoter luciferase reporter, SF-1/DAX-1 repression. 2,400 compounds, 87% hits. shares compounds with DAX1 inh-2;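 active means inhibition above the average of every tested compound plus 3 SD, cut at about 3.8% in these data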;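 further: 0% = DAX-1 cells with DMSO and 100% = no DAX-1 control cells with DMSO; active compounds raise luminescence by relieving repression of the StAR reporter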
Target sequence (P51843 whole entry, looked up): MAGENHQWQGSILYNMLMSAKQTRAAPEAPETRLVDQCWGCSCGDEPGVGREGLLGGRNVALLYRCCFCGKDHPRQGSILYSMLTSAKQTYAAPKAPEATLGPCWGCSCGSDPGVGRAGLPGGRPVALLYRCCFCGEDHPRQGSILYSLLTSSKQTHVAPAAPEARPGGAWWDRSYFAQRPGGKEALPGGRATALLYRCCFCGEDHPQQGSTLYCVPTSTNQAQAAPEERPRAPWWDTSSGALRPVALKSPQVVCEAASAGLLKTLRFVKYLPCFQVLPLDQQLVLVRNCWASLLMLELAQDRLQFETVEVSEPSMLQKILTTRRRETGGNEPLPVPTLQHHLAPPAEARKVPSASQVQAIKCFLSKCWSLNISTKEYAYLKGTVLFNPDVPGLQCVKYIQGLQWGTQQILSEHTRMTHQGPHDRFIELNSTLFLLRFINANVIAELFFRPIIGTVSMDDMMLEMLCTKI
SF1 AF2mut Luc – counter-screen for DAX1 inhibitors: nonselective inhibitors with SF-1 AF2 mutant. AID 652136. inhibition, % at 6.8 µM. shares compounds with DAX1 inh-2. HEK293 StAR-luciferase, luminescence. 2,400 compounds, 78% hits;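 active means inhibition above the mean of all tested compounds plus 3 SD, cut at about 3% in these data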;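 further: 0% = DAX-1 transfected cells with DMSO and 100% = cells without DAX-1 with DMSO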
LXR ag – counter-screen for hcDAF-12 agonists: agonists of human LXR-beta; shares compounds with hcDAF12 agonist; HEK293 Gal4-LXR tk-luc reporter, luminescence, 24 h; normalized: DMSO 0%, positive control 100%; activation, % at 6.8 µM; 3,400 tested, under 10 active;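 active means mean percent activation of the reporter above a cutoff set as the average over tested compounds plus their standard deviation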
hcDAF12 conf – confirmation of H. contortus DAF-12 agonists; shares compounds with hcDAF12 agonist; HEK293 hcDAF-12 lit1-tk-luc reporter, luminescence; % of Δ7-dafachronic acid response; activation, % at 6.8 µM; 3,400 compounds, 61% hits; AID 743032;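 active means mean activation across triplicate tests above the threshold derived from the earlier primary screen, cut at about 5.5% in these data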;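 further: 0% = DMSO only wells and 100% = 3 µM Δ7-dafachronic acid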
hgDAF12 ag – confirmation of H. glycines DAF-12 agonists. HEK293 GAL4-hgDAF12 luciferase reporter, agonist mode; percent of butyrate response. activation, % at 6.8 µM. 3,300 compounds, 80% hits. shares compounds with hgDAF12 agonist;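 active means mean activation over triplicate wells above the hit cutoff derived from the earlier primary screen, cut at about 11% in these data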;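 further: 0% = DMSO low control and 100% = 2 mM sodium butyrate high control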
LXRb DAF12 ctr – counter-screen for DAF-12 agonists: agonists of human LXR-beta; shares compounds with hgDAF12 agonist; HEK293 Gal4-LXR luciferase reporter, 24 h; activation, % at 6.8 µM; 3,300 tested, under 10 active; AID 743051;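 active means mean activation of the triplicate above a set limit carried over from the primary screen, none filed active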
Starred values were filed as active, the others as inactive; . = no result given.

SMILES | ssDAF12 agonist | hcDAF12 agonist | DAX1 inh-1 | DAX1 inh-2 | hgDAF12 agonist | DAX1 inh confirm | SF1 AF2mut Luc | LXR ag | hcDAF12 conf | hgDAF12 ag | LXRb DAF12 ctr
CC1CCC(NC(=O)c2cc3c(s2)CCCC3)CC1 (stereo unspecified) | -0.2 | 2.0 | 1.9 | 6.1* | 14.5* | 6.7* | 4.5* | . | . | 12.1* | 0.4
CC(C)C[C@H](NC(=O)[C@H](Cc1ccccc1)n1c(=O)[nH]c2ccccc2c1=O)C(=O)N1CCC(C(=O)O)CC1 | -0.5 | 2.4 | 0.2 | -0.4 | 0.6 | . | . | . | . | . | .
O=C(Nc1ccccc1)c1ccc(-c2ccccc2)s1 | 0.7 | 2.1 | 4.2 | 5.4* | 14.2* | 12.1* | 8.5* | . | . | 16.8* | 0.5
CCc1ccc(C2c3[nH]c4ccccc4c3CCN2C(=O)CNC(N)=O)cc1 (stereo unspecified) | -0.8 | 2.0 | -0.9 | -0.4 | 1.6 | . | . | . | . | . | .
C[C@]12C(=O)N(c3ccccc3)C(=O)N1[C@@H]1c3ccccc3OC[C@@H]1[C@H]2c1ccccc1 | -0.7 | -0.9 | -0.7 | -0.3 | -1.9 | . | . | . | . | . | .
CCC(=O)Oc1ccc(C(=O)Nc2ccc3c(c2)OCO3)cc1 | 1.7* | 3.5 | . | 5.5* | 22.1* | 12.7* | 7.8* | . | . | 15.4* | 0.8
Nc1[nH]n(-c2ccccc2)c(=O)c1N=Nc1ccc(F)cc1 | -0.2 | 3.1 | . | 3.0 | 8.5 | . | . | . | . | . | .
O=C(O)c1cc2c(ccc3ccccc32)o1 | -1.3 | 0.6 | -0.9 | 0.5 | 3.5 | . | . | . | . | . | .
CCCn1cnc2cc(NC(=O)c3ccco3)ccc21 | 1.2* | 6.6* | 0.2 | 5.5* | 14.6* | 3.4 | 3.8* | 0.3 | 3.1 | 10.1 | 0.3
COc1ccccc1NC(=O)CSc1nnc(-c2ccc(C)cc2)o1 | -0.3 | 4.1 | 0.7 | 6.3* | 13.8* | 14.6* | 8.3* | . | . | 17.5* | 1.0
O=C(Nc1nc2c(F)cccc2s1)c1ccco1 | 0.9 | 5.6* | 0.3 | 4.8* | 15.6* | 6.8* | 6.7* | . | . | 16.6* | 0.8
C#CCNC(=O)C[C@H]1C[C@@]2(C(=O)OC)C(=C[C@H](COCc3ccccc3)O[C@@H]2C)N(Cc2cccc3ccccc23)C1=O | -1.8 | -3.3 | . | -0.7 | -2.7 | . | . | . | . | . | .
CNC(=O)C1C(=S)NC(N)=C(C#N)C1c1ccccc1 (stereo unspecified) | -0.7 | -0.8 | -0.1 | -0.9 | -1.5 | . | . | . | . | . | .
Cc1nc(Nc2ccccc2)sc1-c1ccccc1 | 1.1* | 9.8* | 3.2 | 6.7* | 21.2* | 20.9* | 9.8* | 1.9 | 8.3* | 20.7* | 1.1
COc1ccc(C(=O)Nc2ccc3c(c2)OCCO3)c(OC)c1 | 0.5 | 5.7* | 1.7 | 9.4* | 21.8* | 13.2* | 9.1* | . | . | 17.4* | 1.0
CCN(CC)CCN(C(=O)c1ccc2ncsc2c1)c1nc2cc3c(cc2s1)OCO3 | 2.6* | 15.9* | -0.8 | 14.8* | 17.4* | 10.6* | 11.3* | 1.5 | 11.0* | 15.1* | 0.6
O=C(O)CC/C(=N/NC(=O)c1cccs1)c1ccccc1 | 0.6 | 9.6* | 2.8 | 5.8* | 13.5* | 3.8* | 3.3* | 0.0 | 2.0 | 10.9* | 0.3
Cc1noc(C)c1C(=O)Nc1ccc(N(C)C)cc1 | -0.8 | -2.1 | 0.9 | -0.5 | -1.0 | . | . | . | . | . | .
CC(=O)Nc1ccc(C(=O)COC(=O)C2CC2C)c(F)c1 (stereo unspecified) | 1.0* | 3.1 | 2.4 | 10.8* | 17.8* | 10.3* | 4.6* | . | . | 10.2 | 0.7
O/N=C/c1ccn(-c2ccc(Br)cc2)c1 | -0.3 | 0.7 | 4.5* | 5.6* | 14.3* | 5.9* | 2.8 | . | . | 10.4 | 0.2
O=C(CN1CCOCCOCCOCC1)Nc1ccccc1 | -1.7 | -2.8 | 0.6 | 0.2 | 3.7 | . | . | . | . | . | .
CCOc1ccc(-c2ccc(SCC)nn2)cc1 | 0.0 | 5.3 | -0.5 | 7.9* | 23.6* | 13.6* | 6.7* | . | . | 19.0* | 0.9
O=C(Nc1ccc2c(c1)OCO2)O[C@@H]1CC[C@@]23CCCN2C(=O)CCC[C@H]3C1 | -0.3 | 0.9 | . | . | 5.4 | . | . | . | . | . | .
O=C(COC(=O)c1ccc(Cl)nc1)Nc1ccc2c(c1)CCC2 | -1.0 | -0.7 | 0.0 | 1.3 | 1.4 | . | . | . | . | . | .
Cc1ccc(CN2CCN(Cc3cnc(N4CCOCC4)s3)CC2CCO)cc1 (stereo unspecified) | -1.3 | -0.6 | 2.0 | -0.3 | -1.2 | . | . | . | . | . | .
SMILES | ssDAF12 agonist | hcDAF12 agonist | DAX1 inh-1 | DAX1 inh-2 | hgDAF12 agonist | DAX1 inh confirm | SF1 AF2mut Luc | LXR ag | hcDAF12 conf | hgDAF12 ag | LXRb DAF12 ctr
COc1ccc2cc(C[C@@H]3CC[C@@H](CO)O3)ccc2c1 | 0.1 | 3.9 | 2.3 | 5.0* | 15.2* | 8.1* | 5.4* | . | . | 12.4* | 0.6
CC(C)(C)C(=O)OCc1nc(-c2ccc3c(c2)OCCO3)cs1 | -1.1 | 2.4 | 0.6 | 0.3 | 3.9 | . | . | . | . | . | .
Cc1ccc2oc(-c3cccc(N)c3)nc2c1 | 2.5* | 13.6* | 0.2 | 6.4* | 23.4* | 16.4* | 8.2* | 1.2 | 10.2* | 22.9* | 1.0
COc1cc(NC(=O)NC2CCCCN(Cc3cccc(Cl)c3)C2=O)cc(OC)c1 (stereo unspecified) | -1.2 | -1.5 | . | -0.6 | 4.6 | . | . | . | . | . | .
CC(=O)Nc1ccc(Nc2cc(C)nc3c(-c4ccccc4)cnn23)cc1 | -2.1 | -4.2 | 0.1 | -1.2 | -9.4 | . | . | . | . | . | .
COc1ccc(C)cc1NC(=O)CSc1nnc(-c2ccc(Br)cc2)o1 | -0.3 | -1.2 | -0.5 | -0.3 | -0.1 | . | . | . | . | . | .
COc1cccc(C(=O)OCC(=O)NCCc2ccccc2)c1OC | -1.4 | -1.3 | -0.7 | 0.1 | -0.1 | . | . | . | . | . | .
COC(=O)[C@]12C[C@H](CC(=O)N3CCSCC3)C(=O)N(Cc3ccccc3)C1=C[C@H](C(C)C)O[C@@H]2C1CC1 | -0.7 | -0.8 | . | -0.3 | 0.4 | . | . | . | . | . | .
CCSc1ccc(-c2ccc(C)cc2)nn1 | 0.0 | 11.2* | 0.6 | 11.3* | 19.9* | 16.9* | 7.4* | 1.7 | 6.1* | 16.6* | 1.0
COc1ccc(CC(N)c2csc(NC(=O)Nc3ccccc3-c3ccccc3)n2)cc1 (stereo unspecified) | -1.7 | -0.3 | . | -1.6 | -1.2 | . | . | . | . | . | .
